Compound activity: PubChem BioAssay, several laboratories
An excerpt weighted towards active compounds, which were near 2.2% of everything screened.
TROY signal inh: TROY signaling inhibition; Q293 LMP1-TROYcd NF-kB luciferase reporter, 4 h; inhibition, % at 10 µM; 360,000 tested, 0.98% active;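 active = compounds whose plate-normalised and pattern-corrected inhibition of the luciferase reporter signal at the single screening dose is 50% or more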
HSP90 inh: blocks HSP90-mediated luciferase refolding in reticulocyte lysate; inhibition, % at 5.6 µM; 290,000 tested, 0.91% active; Rabbit reticulocyte lysate, luciferase refolding luminescence, 3 h; AID 1789;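 active = inhibition above the screen-wide mean plus 3 SD, computed separately per campaign, cut at about 16% in these data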;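 also: inhibitors lower the luminescence because luciferase stays unfolded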
LGR2 antag: Drosophila LGR2 receptor signaling inhibition; HEK293 LGR2, CRE-luciferase, bursicon-stimulated, 4 h; inhibition, % at 9.99 µM; 380,000 tested, 0.35% active;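 active = drop in luminescence signal, shown as inhibition above about 50% in the replicate tests, limit read from the data, passing the limit was not always enough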;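 also: agonist challenge used bursicon conditioned medium at about half maximal strength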
TWEAK-Fn14 inh: TWEAK-Fn14 signaling inhibition; AID 1159606; 360,000 tested, 2% active; inhibition, % at 10 µM; TWEAK-stimulated Fn14 reporter cells, luciferase luminescence, 8 h; in the data active = inhibition above about 50%
Of the large screens only hits and unclear results are named; the others gave an inactive call.

CC(C)CC#Cc1ccc2c(c1)O[C@H](CN(C)C(=O)Nc1ccccc1)[C@H](C)CN([C@H](C)CO)S2(=O)=O	none (no result: TROY signal inh, HSP90 inh, TWEAK-Fn14 inh)
COC(=O)c1ccc(NC(=O)Nc2ccc3c(c2)OCO3)cc1	none
CC(C)NC(=O)N(C)C[C@H]1Oc2ccc(NC(=O)c3ccncc3)cc2CC(=O)N([C@@H](C)CO)C[C@@H]1C	none (no result: TROY signal inh, HSP90 inh, TWEAK-Fn14 inh)
CCOC(=O)Cc1csc(NC(=S)NC(=O)c2ccccc2)n1	none
O=C(COC(=O)CCN1C(=O)/C(=C\C=C\c2ccccc2)SC1=S)Nc1cc(F)ccc1F	TWEAK-Fn14 inh 55
COc1ccc(/C=C2\SC(=O)N(CCCC(=O)Nc3ccc(C(=O)O)cc3)C2=O)cc1	TROY signal inh 73, TWEAK-Fn14 inh 83 (no result: HSP90 inh)
O=C(O)c1ccc(Nc2ncnc3scc(-c4ccccc4)c23)cc1	TWEAK-Fn14 inh 54.8
Cc1nc(-c2cccc(NC(=O)c3ccc(-n4nccc4C)cc3)c2)cs1	TROY signal inh 60, TWEAK-Fn14 inh 74 (no result: HSP90 inh)
O=c1c2c(nc3cc(-c4ccccc4)[nH]n13)CCS2	none (no result: LGR2 antag)
Cc1cc(OCc2cc(C(=O)N3CCC(Oc4cccnc4)CC3)no2)cc(C)c1Cl	TROY signal inh 50.5
COCC(=O)N[C@H]1CC[C@@H](CC(=O)NCc2ccc(Cl)cc2)O[C@H]1CO	none (no result: TROY signal inh, HSP90 inh, TWEAK-Fn14 inh)
CCCCCCCCCCCCCCCC[n+]1cccc2ccccc21	TROY signal inh 54, TWEAK-Fn14 inh 72
CCCNC(=O)C[C@@H]1CC[C@H]2[C@@H](COc3ccc(NC(=O)NCCC)cc3C(=O)N2C)O1	none (no result: TROY signal inh, HSP90 inh, TWEAK-Fn14 inh)
CN(C)CC(=O)Nc1ccc2c(c1)[C@@H]1C[C@H](CC(=O)N3CCCCC3)O[C@H](CO)[C@@H]1O2	none (no result: TROY signal inh, HSP90 inh, TWEAK-Fn14 inh)
COc1ccc(C(=O)NOCc2ccccc2)cc1	LGR2 antag 73, TWEAK-Fn14 inh 86 (no result: HSP90 inh)
CC(=O)Nc1cccc(C(=O)/C=C/c2ccc(C)cc2)c1	TWEAK-Fn14 inh 71 (no result: LGR2 antag)
Cc1ccc(S/C=C\C(=O)c2ccccc2)cc1	TROY signal inh 53, TWEAK-Fn14 inh 88
Cc1ccc(CS(=O)Cc2ccc(C(=O)N3CCN(c4cccc(C)c4C)CC3)o2)cc1 (stereo not given)	TROY signal inh 57 (no result: HSP90 inh)
CCCN1C[C@@H](C)[C@@H](OC)CN(C)C(=O)c2ccc(NC(=O)c3ccccc3)cc2OC[C@H]1C	none (no result: TROY signal inh, HSP90 inh, TWEAK-Fn14 inh)
COCC(C)Nc1ncnc2c1cnn2-c1ccc(Cl)cc1 (stereo not given)	TWEAK-Fn14 inh 57 (no result: LGR2 antag)
CCCc1c(-c2ccc(O)cc2)nn(-c2ccc(O)cc2)c1-c1ccc(O)cc1	TROY signal inh 74.8 (no result: HSP90 inh, LGR2 antag)
CCCC#Cc1ccc([C@H]2[C@@H](CO)N(C(C)=O)[C@H]2CN(C)C(=O)C2CC2)cc1	none (no result: TROY signal inh, HSP90 inh, TWEAK-Fn14 inh)
CC(C)NC(=O)N(C)C[C@@H]1Oc2ccc(NC(=O)C3CCCCC3)cc2CC(=O)N([C@@H](C)CO)C[C@H]1C	none (no result: TROY signal inh, HSP90 inh, TWEAK-Fn14 inh)
COc1cccc(NC(=S)NC(=O)/C=C/c2ccc(F)cc2)c1	none
CC(C)NC(=O)N(C)C[C@H]1Oc2ccc(NC(=O)Cc3ccccc3)cc2C(=O)N([C@H](C)CO)C[C@H]1C	none (no result: TROY signal inh, HSP90 inh, TWEAK-Fn14 inh)
COC(=O)c1c(NC(=O)C2COc3ccccc3O2)sc2c1CCN(C(C)=O)C2 (stereo not given)	TWEAK-Fn14 inh 55
C[C@H]1CN([C@@H](C)CO)C(=O)c2cc(-c3ccncc3)cnc2O[C@@H]1CN(C)Cc1ccc(Oc2ccccc2)cc1	none (no result: TROY signal inh, HSP90 inh, TWEAK-Fn14 inh)
COc1ccc(N=C(C)C2C(=O)c3ccccc3C2=O)cc1	TWEAK-Fn14 inh 64.2 (no result: HSP90 inh, LGR2 antag)
CCOc1cc(/C=N/N=C/c2ccc(O)c(OCC)c2)ccc1O	none
COc1ccc(-n2ncc3c(NCC(C)C)ncnc32)cc1	TWEAK-Fn14 inh 50
O=C(NS(=O)(=O)c1ccccc1)c1cccc(Br)c1	none
COC(=O)c1ccc(COc2cccc3c2CCN(Cc2ccccc2)C3=O)o1	none
CCC(=O)NC(=S)Nc1ccc(NC(=O)c2cccnc2)cc1	TWEAK-Fn14 inh 72
COc1ccccc1NC(=O)c1ccc(NC(=O)c2cc3c(s2)CCC3)cc1	TWEAK-Fn14 inh 59
O=C1c2cccnc2C(=O)N1C1CCCCC1	none
COc1ccc(/C=C/c2ccc3cccc(O)c3n2)cc1Br	TROY signal inh 54, TWEAK-Fn14 inh 72
C[C@@H]1CCCCO[C@H](CN(C)C(=O)CCCN(C)C)[C@@H](C)CN([C@@H](C)CO)C(=O)c2cc(NC(=O)c3ccccc3)ccc2O1	none (no result: TROY signal inh, HSP90 inh, TWEAK-Fn14 inh)
COc1cccc(C(C)(O)c2nc(-c3cccc(C#N)c3)cs2)c1 (stereo not given)	TWEAK-Fn14 inh 52 (no result: HSP90 inh)
Nc1nc(Cl)cc(NCCc2ccc(O)cc2)n1	none
COc1ccc(-c2ccc3n(c2=O)C[C@H]2[C@H](CO)[C@@H](C(=O)NCCN4CCCCC4)N(C)[C@@H]32)cc1	none (no result: TROY signal inh, HSP90 inh, TWEAK-Fn14 inh)
